# In the library only some 18% were active in any assay of this set; here they are far more common.
# IL1B secr inh: blocks inflammasome-driven IL-1 beta release | THP-1 LPS/ATP IL-1B secretion, AlphaLISA, 16 h; active compounds read low | activity change, % at 57.5 µM | actives 4.7% (n = 360,000); in the data active means activity change below about -50%; inconclusive means mostly about -30% to -49%
#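 Secreted IL-1B measured by AlphaLISA bead assay after 16 h compound exposure of THP-1 cells; compounds (final up to 57.5 uM) added 1 h before LPS (250 ng/mL) and ATP (1.25 mM) stimulation; lower signal means less secretion.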
# RORg inh: ROR gamma (mouse) transcription inhibition | P51450 | Drosophila S2 Gal4-RORgamma UAS-luciferase reporter, 20 h | Potency, µM (top dose mostly 53.6 µM), actives largely listed as inhibitors | actives 5.4% (n = 310,000) | AID 2551; further: nearly all actives have a fitted effect of over 60% in size
# Target sequence (P51450 whole entry, looked up, the tested form may be a part): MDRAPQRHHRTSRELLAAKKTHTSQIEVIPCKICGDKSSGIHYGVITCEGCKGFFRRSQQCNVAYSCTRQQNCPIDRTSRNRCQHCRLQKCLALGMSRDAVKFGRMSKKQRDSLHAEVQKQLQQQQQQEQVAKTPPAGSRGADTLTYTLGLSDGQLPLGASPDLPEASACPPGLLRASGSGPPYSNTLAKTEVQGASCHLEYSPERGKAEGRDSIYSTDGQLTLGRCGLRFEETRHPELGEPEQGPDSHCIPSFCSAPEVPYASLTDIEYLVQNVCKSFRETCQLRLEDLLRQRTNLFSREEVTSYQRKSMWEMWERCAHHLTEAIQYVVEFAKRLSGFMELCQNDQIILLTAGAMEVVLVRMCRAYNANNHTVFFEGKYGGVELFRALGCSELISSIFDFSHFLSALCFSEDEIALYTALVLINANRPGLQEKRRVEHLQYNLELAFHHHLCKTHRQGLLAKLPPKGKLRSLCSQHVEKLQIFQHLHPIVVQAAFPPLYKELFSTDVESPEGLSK
#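 In this cell-based reporter format, copper sulfate (700 uM final) drives Gal4–ROR gamma fusion expression from a metallothionein promoter in Drosophila Schneider cells; compounds preincubated 1 hr, reporter read after 20 hr at ambient temperature.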
# TDP1 cell CPT: growth inhibition of DT40 Tdp1-/-;hTDP1 cells with camptothecin (screen for TDP1 inhibitors). actives 12% (n = 420,000). Potency, µM (series often up to 46.2 µM), most hits filed as inhibitors. AID 686979. chicken DT40 Tdp1-/-;hTDP1 cells + 20 nM CPT, ATP luminescence, 48 h; further: nearly all actives have a fitted effect of over 55% in size
#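 Chicken DT40 Tdp1-/- cells stably complemented with human TDP1 were seeded at 400 cells/well in medium containing 20 nM camptothecin, exposed to pin-transferred compounds, and grown at 37 °C for at least 48 hr. Viability was read as ATP luminescence.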
# DT40 TDP1 no CPT: qHTS for Inhibitors of human tyrosyl-DNA phosphodiesterase 1 (TDP1): qHTS in cells in absence of CPT; DT40 Tdp1-/- hTDP1 cells, no CPT, ATP luminescence, 48 h; Potency, µM (top dose mostly 46.2 µM), hits mostly inhibitors; actives 15% (n = 420,000); further: nearly all actives have a fitted effect of over 55% in size
#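 Growth kinetics read by CellTiter-Glo luminescence after ≥48 hr at 37 °C. Cells: DT40 Tdp1-/- stably carrying human TDP1, 400 per well, compound exposure in the absence of CPT (DMSO vehicle).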
# LDHA block: LDHA (human) enzyme inhibition; actives 0.15% (n = 480,000); AID 1347041; activity change, % (values are at about 110 or 230 µM); purified LDHA, NADH/diaphorase-resazurin fluorescence; active compounds read low; in the data active means activity change below about -30%; inconclusive means mostly about -25% to -30%
#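 LDH5 2 nM; NADH 0.06 mM, pyruvate 0.2 mM; 200 mM Tris pH 7.4, EDTA, Tween-20; 5 min RT. Detection: diaphorase 0.133 mg/mL + resazurin 37 µM, fluorescence ex540/em590 at 0 and 20 min; normalized to enzyme-free and DMSO wells.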
# Gal4-VP16 FLuc: counter-screen for ROR gamma inhibitors: Gal4-VP16 reporter | Drosophila S2 Gal4-VP16 UAS-luciferase, luminescence, 20 h | Potency, µM (doses to about 53.6 µM), most hits filed as inhibitors | actives 3.5% (n = 310,000);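 further: Gal4-VP16 expression switched on by copper sulfate through the metallothionein promoter; nearly all actives have a fitted effect of over 50% in size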
# Hits are given with their value; – = inactive; ? = inconclusive; · = not tested or not shown; [ ] = dose if it differs, or a comment. Unless noted, the call rests on the fitted dose curve; in most records, active means well fitted curve in the direction sought with a large enough effect; inconclusive means small, poorly fitted or top-dose-only effect, or another doubt; inactive means no such curve, though single readings can be large; an effect the other way counts as inactive or inconclusive.
SMILES,IL1B secr inh,RORg inh,TDP1 cell CPT,DT40 TDP1 no CPT,LDHA block,Gal4-VP16 FLuc
CN(C)c1ccc(/C=N/NC(=O)C(=O)/C=C2\NC3(CCCC3)Cc3ccccc32)cc1,–,–,26µM,21µM,–,–
CCc1ccc(NC(=O)c2cc(=O)c3cc(C)c(C)cc3o2)cc1,·,·,·,·,–,·
CS(=O)(=O)N1CCCCC1c1cc(C(=O)Nc2cccc3c2CCCC3)no1 (stereo unspecified),–,·,15µM,9.2µM,–,·
C[C@H](NC(=O)c1nc[nH]c1C(=O)NCc1ccc(CNC(=O)OC(C)(C)C)cc1)C(=O)OC(C)(C)C,–,?,18.4µM,16.4µM,–,–
CCOC(=O)c1cnc2ccc(Br)cc2c1NCCN1CCOCC1,·,·,20.6µM,20.6µM,–,·
Cc1cc(SCC(=O)N/N=C/c2ccc(O)c(O)c2O)c(C)cc1Br,–,2.82µM,3.26µM,4.61µM,–,?
NC(=O)C1CCN(C(=O)C2CCN(S(=O)(=O)Cc3ccccc3Cl)CC2)CC1,·,·,·,·,–,·
COc1cc(-c2cc3nc(NCCN(C)C)ccn3n2)cc(OC)c1OC,–,·,–,–,–,·
COc1ccc(NC(=S)N2CCN(c3ccc([N+](=O)[O-])cc3)CC2)cc1OC,–,?,10.3µM,11.6µM,–,7.08µM
COC(=O)C1=C(C)NC(=O)NC1c1cn(-c2ccccc2)nc1-c1cccs1 (stereo unspecified),–,–,?,–,–,–
COc1ccc(OC)c(C(=O)COC(=O)COc2ccccc2)c1,?,·,14.6µM,5.8µM,–,·
CCCCn1c(SCC(=O)c2ccccc2)nc2c(sc3ccccc32)c1=O,·,·,–,–,–,·
Cc1ccc2oc(=O)cc(CSc3nc(C)cc(C)c3C#N)c2c1,·,·,·,·,–,·
Cc1nn(-c2ccccc2)c(Cl)c1C(=O)NNC(=O)c1ccccc1O,–,·,?,13µM,–,·
Cc1ccc(-c2n[nH]c(=S)n2Cc2ccccc2)cc1,–,2.8µM,–,–,–,6.3µM
COc1ccc([C@H]2CC(=O)C=C(c3ccc(-c4ccccc4)c(F)c3)C2)cc1,–,·,–,–,–,·
COc1ccc(C#Cc2cccc(-c3nc(C(=O)NCCCN4CCOCC4)cc4c3[C@H](CCO)N(S(=O)C(C)(C)C)C4)c2)cc1OC (stereo partly specified),–,·,?,23µM,–,·
Clc1ccc(-c2cn3ccccc3n2)cc1,–,?,–,–,–,–
OCC1OC(c2ccc(OCc3ccccc3)cc2OCc2ccccc2)C(O)C1O (stereo unspecified),?,·,10.3µM,9.2µM,–,·
COc1cccc(CSc2nc3cc4c(cc3cc2C)OCCO4)c1,–,–,?,29.1µM,–,–
Nc1c(Cl)cc(C2=NCCn3nc4ccccc4c32)cc1Cl,–,·,23µM,?,–,·
CC1Cc2ccccc2N1C(=O)CSc1nc2cc(S(=O)(=O)N3CCOCC3)ccc2o1 (stereo unspecified),·,·,·,·,–,·
CCOc1cc(CNCCc2ccc(S(N)(=O)=O)cc2)cc(Cl)c1OCc1ccccc1,-81,–,13µM,?,–,?
COc1ccc(OC)c(-c2csc(NC(=O)CSc3ccc([N+](=O)[O-])cc3)n2)c1,-68.5,–,?,16.4µM,–,?
Cc1cccc(N2CCN(C(=O)C3CCN(S(=O)(=O)c4cccc5cccnc45)CC3)CC2C)c1 (stereo unspecified),–,–,13µM,18µM,–,–
SMILES,IL1B secr inh,RORg inh,TDP1 cell CPT,DT40 TDP1 no CPT,LDHA block,Gal4-VP16 FLuc
Cc1cc(C)cc(NS(=O)(=O)c2cc(-c3cnc(C)o3)ccc2C)c1,·,·,·,·,–,·
S=C(NCc1ccccc1)NCc1ccco1,–,11µM,–,–,–,?
N#Cc1cccc(C(=O)Oc2ccccc2C(F)(F)F)c1,·,·,·,·,–,·
Cc1c(C(=O)Nc2cccc(Cl)c2)oc2ccc(S(=O)(=O)N3CCC4(CC3)OCCO4)cc12,–,–,9.2µM,18.4µM,–,–
CCCc1cc(-c2n[nH]c(=S)n2CC)cs1,–,7.1µM,–,–,–,11µM
Cc1c(CC(=O)N2CCC(O)(c3ccc(Cl)cc3)CC2)c(=O)oc2c(C)c(O)ccc12,·,·,·,·,–,·
CCOC(=O)N1CCN(C(=O)c2ccc3c(c2)NC(=O)/C(=C\c2ccc(OC)c(OC)c2)S3)CC1,–,–,?,16µM,–,–
O=C(CSc1nccn1C1CCCC1)Nc1ccc(C(F)(F)F)cc1,·,·,?,?,–,·
COCCn1c(-n2nc(C)cc2C)nc2c1c(=O)n(Cc1ccc(OC)cc1)c(=O)n2C,·,·,·,·,–,·
CCN1CCN(S(=O)(=O)c2ccc(Cl)c(C(=O)N(C)Cc3ccccc3)c2)CC1,–,·,?,–,–,·
CC(NC(=O)C1CCCc2ccccc21)c1ccc(Cl)cc1 (stereo unspecified),·,·,·,·,–,·
COc1cc(NC(=O)CN(C)Cc2cccc(F)c2)c(C)cc1[N+](=O)[O-],–,–,?,20.6µM,–,–
O=C(c1ccccn1)N1CCN(c2ccc(C(F)(F)F)cn2)CC1,–,?,–,?,–,–
CCOc1ccccc1/C=N/NC(=O)CSc1n[nH]c(=O)[nH]c1=O,–,–,–,–,–,–
Cc1ccc2nc(N(Cc3cccnc3)C(=O)CCOc3ccccc3)sc2c1,·,·,?,?,–,·
Cc1[nH]n(S(=O)(=O)Cc2ccccc2)c(=O)c1N=Nc1ccccc1Cl,–,–,–,–,–,–
CCN1CCCC1CN(Cc1cc2ccc(C)cc2[nH]c1=O)C(=S)Nc1ccccc1OC (stereo unspecified),–,–,?,20.6µM,–,–
CC(C)(C)c1ccc(C(=O)NC(=O)COC(=O)c2ccccc2)cc1,·,·,·,·,–,·
CCCCC[C@@H](C)N1C[C@@H](COCc2ccccc2)Oc2cc(N3CC[C@H](N(C)C)C3)ccc2S1(=O)=O,-73,·,?,18µM,–,·
Cc1cc(C)nc(SCc2nnc(SCC(=O)Nc3nc(-c4ccccc4)cs3)n2C)n1,–,–,?,26µM,–,–
CCOC(=O)c1cc2c(c(-c3cccc(C#Cc4ccc(OC)c(OC)c4)c3)n1)[C@@H](CCO)N(S(=O)C(C)(C)C)C2 (stereo partly specified),–,·,?,?,–,·
O=c1[nH]c(N2CCOCC2)nc2nccc(-c3cccnc3)c12,·,·,·,·,–,·
COc1ccc2c(C)c(CC(=O)NCCc3ccc(F)cc3)c(=O)oc2c1,·,·,·,·,–,·
COc1ccc(-c2nc(CNC(=O)Nc3ccccc3OC)c(C)o2)cc1,·,·,·,·,–,·
CC(=O)Nc1c(C)cccc1C(C)C,·,·,·,·,–,·
CCOc1ccccc1C(=O)N1CC(=O)Nc2ccc(C)cc2C1c1ccccc1 (stereo unspecified),·,·,?,23µM,–,·

# Screening data as filed in PubChem.
